# Screening results deposited in PubChem by National Center for Advancing Translational Sciences (NCATS).
# Nrf2 inh – Nrf2 qHTS screen for inhibitors. A549 ARE-Fluc reporter, luciferase luminescence, 18-24 h. Potency, µM (titrated, usually from 46 µM), for inactives: at the top dose activity change, negative = inhibition, most hits filed as inhibitors. 360,000 compounds, 2.1% hits; also: potency is read from the fitted curve at half-maximal effect; % is scaled to controls: 0 for no effect and ±100 for the full control effect; nearly all actives have a fitted effect of over 60% in size
#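 Cells were seeded and rested 2 h, then exposed to compounds for 18-24 h. CellTiter-Fluor was read first as a viability measure. BugLite was added 15 min before the final luminescent read of ARE-luciferase activity in A549 cells.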
# miR-21 reporter – qHTS Assay for Modulators of miRNAs and/orActivators of miR-21; Potency, µM (series often up to 38.3 µM), for the others: at the top dose activity change, positive = activation, actives largely listed as activators; HeLa miR-21 FLuc reporter, luciferase, 48 h; AID 2288, 2010; 340,000 tested, under 10 active;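 also: % of control where 0% means no effect; miR-21 action dims this reporter so a rising signal means less miR-21 action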
#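 Luminescence from a firefly luciferase reporter carrying a miR-21 binding site downstream, stably expressed under a CMV promoter in HeLa cells that make miR-21 endogenously, reports miRNA modulation after 48 h compound exposure up to approximately 40uM final.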
# Nrf2 ARE act – qHTS of Nrf2 Activators. AREc32 ARE-luciferase reporter (MCF7-derived line), luminescence, 24 h. Potency, µM (top dose mostly 46.1 µM), inactives show top-dose activation, actives largely listed as activators. 410,000 compounds, 0.31% hits. AID 624171, 2012; also: potency is read from the fitted curve at half-maximal effect; % of control where 0% means no effect; nearly all actives have a fitted effect of over 65% in size
#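 AREc32 cells carrying an ARE-driven firefly luciferase, 1000 cells/well in OPTI-MEM with 5% FBS, dosed after overnight attachment and incubated 24 hr at 37 deg C. Steady-Glo luminescence read after 30 min at RT.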
# B2AR arrestin – qHTS assay of beta-arrestin-biased ligands of beta2-adrenergic receptor; Potency, µM (highest dose often 46.1 µM), without a hit: top-dose activation, hits mostly activators; 330,000 compounds, 0.02% hits; beta-arrestin recruitment to beta2AR, cell-based reporter;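 also: potency is read from the fitted curve at half-maximal effect; 0% = DMSO controls and full agonism = EC100 isoproterenol or metaproterenol; nearly all actives have a fitted effect of over 65% in size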
# Target sequence (P07550 whole entry, looked up): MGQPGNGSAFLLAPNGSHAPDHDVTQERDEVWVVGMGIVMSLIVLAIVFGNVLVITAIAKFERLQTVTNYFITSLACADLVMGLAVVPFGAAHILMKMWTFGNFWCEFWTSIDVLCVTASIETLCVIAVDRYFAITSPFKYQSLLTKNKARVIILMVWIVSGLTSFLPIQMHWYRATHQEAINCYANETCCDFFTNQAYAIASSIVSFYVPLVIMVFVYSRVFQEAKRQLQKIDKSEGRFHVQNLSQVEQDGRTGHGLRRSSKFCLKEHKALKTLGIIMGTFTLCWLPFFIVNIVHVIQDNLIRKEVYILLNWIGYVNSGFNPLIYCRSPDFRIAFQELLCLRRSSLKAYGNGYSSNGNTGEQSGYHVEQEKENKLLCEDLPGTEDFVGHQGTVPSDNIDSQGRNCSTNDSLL
# A549 viability – Nrf2 qHTS screen for inhibitors: counterscreen for cytotoxicity. A549 ARE-Fluc cells, CellTiter-Fluor viability, 18-24 h. Potency, µM (highest dose often 46 µM), for the others: at the top dose activity change, negative = cytotoxicity, hits mostly inhibitors. 390,000 compounds, 0.16% hits; also: potency is read from the fitted curve at half-maximal effect; % is scaled to controls: 0 for no effect and ±100 for the full control effect
#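 A549 ARE-Fluc cells in 5% FBS OPTI-MEM, 5000 cells/well, rested 2 h then exposed to compounds in concentration-response for 18-24 h at 37 °C. Viability by CellTiter-Fluor fluorescence (Ex 405/Em 525) after 30 min; luciferase luminescence (BugLite, 15 min, RT) read afterwards.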
# * hit, by the source's call; ? = inconclusive; nt = not tested or not shown; [ ] = another dose, or the depositor's remark. Most compounds without a hit are left out; they make up all but 2.2% or so of the library. Calls follow the shape of the dose curve; as a rule, active = well fitted curve in the direction sought with a large enough effect; inconclusive = small, poorly fitted or top-dose-only effect, or another doubt; inactive = no such curve, though single readings can be large; an effect the other way counts as inactive or inconclusive.
SMILES,Nrf2 inh,miR-21 reporter,Nrf2 ARE act,B2AR arrestin,A549 viability
COc1cccc(C2c3c(ncn(-c4ccccc4C(C)(C)C)c3=N)Oc3ccc4ccccc4c32)c1 (centres undefined),-1.5%,nt,nt,nt,-5.2%
Cc1ccc(S(=O)(=O)N2CCOCC2)cc1NC(=O)CNCc1ccc(Cl)cc1Cl,13µM*,nt,0.0%,-0.4%,-0.4%
CN(CCC#N)C(=O)COC(=O)c1ccccc1C(=O)c1ccc(Cl)c([N+](=O)[O-])c1,-27.1%,?,15.8µM*,-0.1%,-17.2%
O=C(Nc1ccc(-c2csc(Nc3ccc(Cl)cc3)n2)cc1)c1cccc(C(F)(F)F)c1,-27.7%,?,11.3%,-0.2%,-7.6%
CCCC(=O)NC(c1ccc(Cl)cc1Cl)c1ccc2cccnc2c1O (centres undefined),23.1µM*,19.8%,-0.7%,-0.7%,-17.6%
N/C(=N\OC(=O)c1cccc(F)c1)c1ccccc1,?,-50.2%,11.2µM*,-0.4%,3.0%
CCS(=O)(=O)c1ncc(N(Cc2cccc(F)c2)Cc2ccco2)c(C(=O)Nc2ccccc2Cl)n1,10.2%,-1.5%,1.3%,nt,1.1%
COC(=O)C1=C(C(=O)OC)[C@@H]2N(Cc3ccccc3)c3ccccc3[C@@]23C[C@@H](C(=O)OC)N(C(=O)c2ccc(Br)cc2)C3=N1,16.4µM*,4.7%,-1.0%,0.3%,-24.3%
COc1ccccc1NC(=O)Cc1csc(NC(=S)Nc2ccccc2)n1,20.6µM*,14.8%,3.0%,-0.7%,18.4µM*
CCn1c(SCc2nc(-c3cccs3)no2)nnc1-c1c[nH]c2ccccc12,18.4µM*,23.8%,-0.5%,-0.7%,?
Cc1ccc(/C(N)=N/OC(=O)c2cccc(F)c2)cc1,nt,-45.9%,11.2µM*,0.0%,11.1%
O=c1oc2ccccc2nc1/C=C(O)/C=C\c1ccccc1,3.2%,-30.7%,15.8µM*,-0.5%,-8.8%
CCCCC1(CO)C(=O)N(c2ccccc2)N(c2ccccc2)C1=O,-1.0%,-6.7%,-0.1%,-1.0%,2.0%
CCOc1ccc(C(=O)c2oc3ccccc3c2NC(=O)Cc2coc3ccc(CC)cc23)cc1,5.4%,-6.9%,0.5%,nt,-0.2%
Cc1cc(C)n(-c2nnc(C)n2/N=C/c2ccco2)n1,-12.5%,4.1%,0.2%,0.1%,6.6%
O=C(NNC(=O)c1sc2cccc(Cl)c2c1Cl)NC1CCCCC1,9.2µM*,-6.5%,-0.6%,0.4%,-12.0%
COc1ccc(CCNc2nc(-c3sc(C)nc3C)cs2)cc1OC,20.6µM*,20.4%,-0.1%,-0.4%,?
O=c1c2sc3nc(N4CCOCC4)c4c(c3c2ncn1-c1ccccc1)CCCC4,13µM*,8.7%,-0.5%,0.3%,10.8%
C/C(N)=C(/C#N)C(=O)CSc1nc2scc(-c3ccccc3)c2c(=O)n1C,14.6µM*,-2.9%,-0.1%,0.3%,0.5%
COc1ccc(CCNC(=O)Cn2cc(S(=O)(=O)Cc3ccccc3Cl)c3ccccc32)cc1OC,-28.5%,-2.1%,6.3%,nt,-3.0%
Cc1ccc(S(=O)(=O)Nc2nc3ccccc3nc2N2CCOCC2)cc1,-5.8%,nt,-0.3%,-0.3%,-5.3%
CCC(C)NS(=O)(=O)c1ccc(S(=O)(=O)N(CC(=O)Nc2ccccc2)Cc2ccco2)cc1 (centres undefined),13µM*,11.6%,2.6%,0.0%,-9.8%
Cc1ccc(-c2ccc(C3C4C=CCC(C)C4C(=O)N3Cc3ccccc3)c(F)c2)cc1 (centres undefined),-4.2%,nt,nt,nt,11.3%
COc1ccc(CCn2c3c(c(=O)[nH]c2=S)CN(CC(C)C)CN3)cc1OC,-22.6%,nt,nt,nt,3.0%
CCN(CC)CCCNC(=O)c1nn(C)c2c1CSc1ccccc1-2,?,8.7%,-0.5%,nt,-4.9%
SMILES,Nrf2 inh,miR-21 reporter,Nrf2 ARE act,B2AR arrestin,A549 viability
Cc1cc(C)c(NC2=NCC(=O)N2C2CCCCC2)c(C)c1,-0.2%,-9.4%,-0.7%,-0.1%,1.6%
COc1ncccc1C(=O)N1CCCC(N2CCN(c3ccc(F)cc3)CC2)C1 (centres undefined),-21.7%,nt,0.2%,nt,0.4%
CCOc1ccc(-c2nc(CSCC(=O)N3CCN(c4cccc(C(F)(F)F)c4)CC3)c(C)o2)cc1,nt,20.5%,-2.8%,nt,?
Cc1noc(C)c1CSc1nc2ccccc2nc1NS(=O)(=O)c1ccc(Cl)cc1,9.2µM*,3.8%,0.3%,-0.6%,?
CC(O)CNC(=O)C(=O)Nc1c2c(nn1-c1ccc(Cl)cc1)CSC2 (centres undefined),nt,-1.5%,0.3%,nt,-4.3%
Cc1ccc(Cl)cc1N1CCN(Cc2nc3c(c(=O)[nH]c(=O)n3C)n2Cc2ccccc2F)CC1,18.4µM*,-1.3%,-4.0%,-0.1%,-7.2%
NC(=O)CSc1ncc2c(n1)-c1ccccc1N(Cc1cccc(F)c1)S2(=O)=O,14.5%,-1.1%,-0.5%,nt,-0.9%
C=CC(=O)Nc1ccc(N(C)c2ccnc(Nc3ccc(N4CCN(C)CC4)cc3)n2)cc1,14.8%,nt,5.0%,3.6%,7.31µM*
COc1ccc(Cn2nnnc2C(c2ccccc2)N2CCN(c3ccccc3)CC2)cc1 (centres undefined),-18.0%,nt,nt,nt,1.8%
CCn1c(/C=C/c2ccccc2)nc2ccccc2c1=O,-12.6%,-0.8%,3.55µM*,-0.5%,1.0%
Cc1ccc2c(CNCc3ccc(C)o3)c(C(=O)O)n(Cc3ccccc3C)c2c1,18.9%,0.8%,4.8%,nt,-9.3%
O=C(c1ccc2ccccc2c1)C1CCCN(S(=O)(=O)c2cccnc2)C1 (centres undefined),20.6µM*,12.3%,5.6%,-0.5%,-12.7%
CCN(CC)c1ccc(N=Nc2ncn[nH]2)cc1,?,-27.8%,-0.2%,0.0%,?
Cc1ccc(Cl)cc1NC(=O)c1ccc(-c2nc(CSc3ccccc3)c(C)o2)cc1,13µM*,19.8%,-0.2%,nt,-4.4%
Cc1ccc(/C(O)=C/c2nc3ccccc3oc2=O)cc1,-18.2%,-7.3%,12.6µM*,-0.1%,-9.4%
Cc1nc2cccnc2n1-c1cccc(C(=O)NCc2ccc(OC(C)C)cc2)c1,?,11.9%,4.1%,nt,10.0%
Cc1noc(C)c1-c1ccc2ncnc(NCc3ccc(F)cc3)c2c1,-10.8%,nt,nt,nt,2.7%
CCN(C(=O)COC(=O)/C=C/c1nc2ccccc2s1)c1c(N)n(Cc2ccccc2)c(=O)[nH]c1=O,-19.4%,nt,12.6µM*,nt,8.9%
COc1ccc(CCNc2nc(-c3ccncc3)cs2)cc1OC,-29.8%,6.8%,0.7%,-0.6%,6.9%
Cc1nn(Cc2ccc(Cl)cc2Cl)c(C)c1NC(=O)NC12CC3CC(CC(C3)C1)C2,20.6µM*,11.9%,-0.6%,-0.1%,-12.3%
CC1CN(CC(=O)Nc2cccc(C(=O)Nc3cccc(C(F)(F)F)c3)c2)CC(C)O1 (centres undefined),16.4µM*,19.4%,2.1%,-0.4%,-22.0%
COc1ccc(Oc2nc(-c3ccccn3)ncc2OC)cc1,-21.8%,3.9%,-1.2%,-0.9%,-13.7%
CCn1c(CNC(=O)COc2ccc(C(C)C)cc2)nnc1SCC(=O)Nc1ccccc1C(C)C,16.4µM*,17.1%,2.7%,0.2%,-22.1%
